# Laboratory results reported in PubChem BioAssay (EPA / NIEHS).
# Records with an inconclusive call do not appear. Calls of active or inactive are those of the source. The calls were made as follows, unless noted: active = hit-call score of the fitted dose curve at least 0.9, where 1 is the maximum; inactive = score below 0.9.
# Tests used:
# [1] = CCTE_Simmons_MITO_basal_resp_rate: CCTE's HepG2 Seahorse XF Respirometric Screening Assay at Basal Respiratory State, Simmons Lab (AID 2284001); conditions: actives raise or lower the signal
# Procedure, shortened: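 HepG2 respirometry; 7-pt titration 125 nM–100 uM final; kinetic OCR at 6 min intervals for 72 min; n=3 biological, technical singles; DMSO baseline, gain or loss fit; fenpyroximate (decrease) and 2,4-DNP (increase) controls.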
# [2] = CCTE_Simmons_MITO_inhib_resp_rate: CCTE's HepG2 Seahorse XF Respirometric Screening Assay at Inhibited Respiratory State [full ETC block], Simmons Lab (AID 2284006); conditions: actives raise or lower the signal
# Procedure, shortened: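 Inhibited respiration was taken as HepG2 oxygen consumption after rotenone/antimycin A, which followed test-compound and FCCP injections. Chemicals were tested at seven final concentrations from 125 nM to 100 uM. Activity was fitted bidirectionally relative to DMSO.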
# [3] = CCTE_Shafer_MEA_acute_spike_number: CCTE's Neural Acute Assay for Total Number of Spikes, Shafer Lab (AID 2284008);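 also: curve fitted for decrease in spike count so AC50 reflects inhibitors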
# Procedure, shortened: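 Using an adaptive detector set to 8x rms noise, spikes were counted in 40-min windows before and after compound addition (0.03-40 uM) to rat cortical networks at 37 C; the well-level change from baseline was analysed relative to DMSO.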
# [4] = CCTE_Shafer_MEA_acute_firing_rate_mean: CCTE's Neural Acute Assay for Mean Firing Rate, Shafer Lab (AID 2284009);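 also: analyzed for loss of signal so actives lower firing rate relative to DMSO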
# Procedure, shortened: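 Percent change in well-mean firing rate was derived from extracellular spikes detected at 8x rms noise (300-5000 Hz band-pass) before and after a 40-min compound exposure. Cultures were primary rat cortical neurons, tested at 0.03-40 uM.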
# [5] = CCTE_Harrill_HTTr_Viability_MCF7: CCTE's 6-hour Cell Viability Assessment for the High-Throughput Transcriptomics (HTTr) Platform, in MCF-7 cells cultured in DMEM + 10% fetal bovine serum, Harrill Lab (AID 2284010)
# Procedure, shortened: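 Viability measured through PI dye exclusion by high-content imaging at 6 h post-dosing.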
# [6] = CCTE_Harrill_HTTr_Apoptosis_MCF7: CCTE's 6-hour Apoptosis Assessment for the High-Throughput Transcriptomics (HTTr) Platform, in MCF-7 cells cultured in DMEM + 10% fetal bovine serum, Harrill Lab (AID 2284011)
# Procedure, shortened: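 Apoptosis in MCF-7 cells grown in DMEM with 10% fetal bovine serum was scored after a six hour exposure by high content imaging of caspase-3/7 activation (CellEvent Caspase 3/7 Green), with DMSO serving as negative control and baseline.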
# [7] = CCTE_Harrill_HTTr_CellCount_MCF7: CCTE's Cell Proliferation Assessment for the High-Throughput Transcriptomics (HTTr) Platform, Harrill Lab (AID 2284012; active = hit-call score of the fitted dose curve at least 0.9, where 1 is the maximum;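 also: count of Hoechst-stained nuclei per well by high-content imaging in MCF-7 cells; cells exposed to compound for six hours; intended direction is loss of nuclei count meaning fewer cells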)
# Procedure, shortened: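 Nuclei counting (Hoechst, high content imaging) in MCF-7 after a 6 h treatment at eight concentrations. Activity fitted bidirectionally, DMSO as negative control.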
# [8] = molecular target: Ratio of Nucleoli Translocation and Cytoplasm, AR (gene 367) (UniProt P10275); test: UPITT_HCI_U2OS_AR_TIF2_Nucleoli_Cytoplasm_Ratio_Agonist: University of Pittsburgh U2OS Androgen Receptor-Transcriptional Intermediary Factor 2 (AR-TIF2) Agonism High Content Imaging Assay for Ratio of Nucleoli Translocation and Cytoplasm (AID 2284000; active = hit-call score of the fitted dose curve at least 0.9, where 1 is the maximum;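 also: hits raise the red nucleolar to cytoplasm ratio above vehicle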)
# Procedure, shortened: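 Read-out first: nucleolar-to-cytoplasm ratio of red (AR-RFP) signal, quantified by high-content imaging in U2OS cells co-expressing TIF2-GFP. Activity is scored as signal increase over DMSO. Single-point screening used 20 uM final (0.2% DMSO).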
# [9] = molecular target: Ratio of Nucleoli Translocation and Cytoplasm, AR (gene 367) (UniProt P10275); test: UPITT_HCI_U2OS_AR_TIF2_Nucleoli_Cytoplasm_Ratio_Antagonist: University of Pittsburgh U2OS Androgen Receptor-Transcriptional Intermediary Factor 2 (AR-TIF2) Antagonism High Content Imaging Assay for Ratio of Nucleoli Translocation and Cytoplasm (AID 2283999; active = hit-call score of the fitted dose curve at least 0.9, where 1 is the maximum;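 also: antagonists lower the DHT-driven ratio of nucleolar to cytoplasmic red signal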)
# Procedure, shortened: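 High-content imaging quantifies the red nucleolar:cytoplasmic fluorescence ratio in U2OS cells with AR-RFP and TIF2-GFP. Final concentrations are 20 uM (screen) or 0.195–50 uM (dose response), analysed against DHT as baseline.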
# Ratio of Nucleoli Translocation and Cytoplasm, AR (gene 367), sequence (P10275 whole entry, looked up): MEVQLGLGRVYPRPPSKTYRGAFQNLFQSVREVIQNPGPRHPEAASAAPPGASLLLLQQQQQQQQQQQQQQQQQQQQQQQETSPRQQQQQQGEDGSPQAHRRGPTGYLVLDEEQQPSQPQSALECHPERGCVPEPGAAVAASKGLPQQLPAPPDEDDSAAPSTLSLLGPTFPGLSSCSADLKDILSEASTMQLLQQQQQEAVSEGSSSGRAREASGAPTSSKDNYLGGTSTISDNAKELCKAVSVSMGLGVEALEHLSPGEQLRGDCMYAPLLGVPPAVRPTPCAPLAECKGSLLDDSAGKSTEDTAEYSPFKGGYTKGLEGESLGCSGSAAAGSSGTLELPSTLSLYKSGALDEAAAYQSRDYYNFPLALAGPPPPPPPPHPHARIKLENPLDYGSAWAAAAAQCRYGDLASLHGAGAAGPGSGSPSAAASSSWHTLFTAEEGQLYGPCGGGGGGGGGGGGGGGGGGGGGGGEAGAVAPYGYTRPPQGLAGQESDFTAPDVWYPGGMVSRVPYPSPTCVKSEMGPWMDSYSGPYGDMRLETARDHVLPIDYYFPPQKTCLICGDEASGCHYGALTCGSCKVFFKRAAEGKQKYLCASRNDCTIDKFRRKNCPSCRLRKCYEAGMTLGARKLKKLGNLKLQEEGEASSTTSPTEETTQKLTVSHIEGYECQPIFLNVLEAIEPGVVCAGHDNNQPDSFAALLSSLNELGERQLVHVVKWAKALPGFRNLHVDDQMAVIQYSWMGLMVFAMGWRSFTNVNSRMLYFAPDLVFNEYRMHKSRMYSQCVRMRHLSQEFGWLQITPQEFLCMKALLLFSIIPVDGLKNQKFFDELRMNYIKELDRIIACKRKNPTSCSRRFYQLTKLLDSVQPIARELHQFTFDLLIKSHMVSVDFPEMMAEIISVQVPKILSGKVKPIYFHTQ
compound,measurement,setting,value
COc1cccc(-c2ccc(/C=C\CN3CCCCCC3)cc2Cl)c1,outcome,[1],inactive
same,outcome,[2],inactive
same,AC50,[3],3.65 µM (active)
same,AC50,[4],3.65 µM (active)
same,outcome,[5],inactive
same,outcome,[6],inactive
same,outcome,[7],inactive
O=c1[nH]c2ccc(S(=O)CCN3CCC(Cc4ccc(F)cc4)CC3)cc2o1 (stereo not drawn),AC50,[1],49.7 µM (active)
same,outcome,[2],inactive
same,outcome,[5],inactive
same,outcome,[6],inactive
Nc1nc2ncc(CNc3ccc(C(=O)N[C@@H](CCC(=O)O)C(=O)O)cc3)nc2c(=O)[nH]1,outcome,[8],inactive
same,outcome,[5],inactive
same,outcome,[6],inactive
same,outcome,[7],inactive
CC1(C)C(=O)N(Br)C(=O)N1Br,outcome,[9],inactive
same,outcome,[8],inactive
same,outcome,[5],inactive
same,outcome,[6],inactive
same,outcome,[7],inactive
CCNc1ccccc1,outcome,[9],inactive
same,outcome,[8],inactive
same,outcome,[5],inactive
same,outcome,[6],inactive
same,outcome,[7],inactive
CC(C)=CCCC(C)CCO (stereo not drawn),outcome,[9],inactive
same,outcome,[8],inactive
same,outcome,[5],inactive
same,outcome,[6],inactive
same,outcome,[7],inactive
CC(C)(O)c1coc(S(=O)(=O)NC(=O)Nc2c3c(cc4c2CCC4)CCC3)c1,outcome,[5],inactive
same,outcome,[6],inactive
same,outcome,[7],inactive
O=C(O)c1cccc(Oc2ccccc2)c1,outcome,[5],inactive
same,outcome,[6],inactive
same,outcome,[7],inactive
C=CC(=C)CCC=C(C)C,outcome,[5],inactive
same,outcome,[6],inactive
same,outcome,[7],inactive
CC(O)CN(CCN(CC(C)O)CC(C)O)CC(C)O (stereo not drawn),outcome,[5],inactive
same,outcome,[6],inactive
same,outcome,[7],inactive
CC(C)=CCC/C(C)=C\CO,outcome,[5],inactive
same,outcome,[6],inactive
same,outcome,[7],inactive
COCCOc1cc2cc(C(=O)NC3CCN(C(C)C)CC3)n(CC(=O)Nc3ccc(Cl)cn3)c2cn1,outcome,[5],inactive
same,outcome,[6],inactive
same,outcome,[7],inactive
Clc1nc(Cl)c(Cl)c(Cl)c1Cl,outcome,[5],inactive
same,outcome,[6],inactive
same,outcome,[7],inactive
CCOCCO,outcome,[5],inactive
same,outcome,[6],inactive
same,outcome,[7],inactive
Nc1ccc(Nc2ccccc2)cc1,outcome,[5],inactive
same,outcome,[6],inactive
same,outcome,[7],inactive
COC(=O)c1ccccc1O,outcome,[5],inactive
same,outcome,[6],inactive
same,outcome,[7],inactive
COc1ccc(-n2nc(C(F)F)cc2-c2ccc(S(C)=O)cc2)cc1 (stereo not drawn),outcome,[5],inactive
same,outcome,[6],inactive
same,outcome,[7],inactive
CC1=CC(=O)CC(C)(C)C1,outcome,[5],inactive
same,outcome,[6],inactive
same,outcome,[7],inactive
CCCC(=O)OCC,outcome,[5],inactive
same,outcome,[6],inactive
same,outcome,[7],inactive
NC(=O)NO,outcome,[5],inactive
same,outcome,[6],inactive
same,outcome,[7],inactive
CC/C(=C\C(=N/O)C(N)=O)C(C)[N+](=O)[O-] (stereo not drawn),outcome,[5],inactive
same,outcome,[6],inactive
same,outcome,[7],inactive
O=C1OC(=O)C2C3C=CC(C3)C12 (stereo not drawn),outcome,[5],inactive
same,outcome,[6],inactive
same,outcome,[7],inactive
O=C1CCC(N2C(=O)c3ccccc3C2=O)C(=O)N1 (stereo not drawn),outcome,[5],inactive
same,outcome,[6],inactive
same,outcome,[7],inactive
C[C@](N)(Cc1ccc(O)c(O)c1)C(=O)O,outcome,[5],inactive
same,outcome,[6],inactive
COC(=O)CC(=O)OC,outcome,[5],inactive
same,outcome,[6],inactive
same,outcome,[7],inactive
CN(C)c1ccc(Cc2ccc(N(C)C)cc2)cc1,outcome,[5],inactive
same,outcome,[6],inactive
CCOC(=O)CC(CC(=O)OCC)(OC(C)=O)C(=O)OCC,outcome,[5],inactive
same,outcome,[6],inactive
CNCc1ccc(NC(=O)c2c[nH]c3c2C(=O)CCC3)cc1,outcome,[5],inactive
same,outcome,[6],inactive
C1=CCCC=CCCC=CCC1,outcome,[5],inactive
same,outcome,[6],inactive
same,outcome,[7],inactive
CCOCCOCCOCCO,outcome,[5],inactive
same,outcome,[6],inactive
same,outcome,[7],inactive
CCN(C(=O)c1cc(C)cc(OC[C@H](C)Nc2ccncc2)c1)C(C)C,outcome,[5],inactive
same,outcome,[6],inactive
same,outcome,[7],inactive
COC(=O)c1c(Cl)c(Cl)c(C(=O)OC)c(Cl)c1Cl,outcome,[5],inactive
same,outcome,[6],inactive
same,outcome,[7],inactive
COCCOCCOCCOC,outcome,[5],inactive
same,outcome,[6],inactive
same,outcome,[7],inactive
CC(C)CCCCCCOC(=O)c1ccc(C(=O)OCCCCCCC(C)C)c(C(=O)OCCCCCCC(C)C)c1,outcome,[5],inactive
same,outcome,[6],inactive
same,outcome,[7],inactive
CC(=O)c1ccc2c(c1)[C@H](NC(=O)c1ccc(F)cc1)[C@@H](O)C(C)(C)O2,outcome,[5],inactive
same,outcome,[6],inactive
same,outcome,[7],inactive
